Compound activity as filed in PubChem BioAssay.
An excerpt weighted towards active compounds, which were near 1.1% of everything screened.
Tb PFK inh – blocks T. brucei phosphofructokinase; O15648; T. brucei PFK, ADP-Glo luminescence; Potency, µM (doses to about 57.5 µM), inactives show top-dose activity, negative = inhibition, usual class: inhibitors; 330,000 compounds, 0.17% hits;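 note: potency is the fitted concentration of half-maximal effect; 0% = uninhibited 1x PFK enzyme wells and -100% = no-enzyme wells; nearly all actives have a fitted effect of over 60% in size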
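Compounds were pin-transferred as a titration series up to 57 uM into substrate buffer (0.5 mM F6P, 0.1 mM ATP, pH 8.0), then 1.25 nM PFK was added and reactions ran 45 min before ADP-Glo detection.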
gsp ag – activates gsp, the McCune-Albright syndrome mutation; AID 624287; 340,000 compounds, 0.13% hits; gsp mutant cells, cAMP HTRF, 30 min; Potency, µM (top dose mostly 76.9 µM), for inactives: at the highest dose activation (cAMP increase), most hits filed as activators; active = well fitted activation curve with a large enough effect; inconclusive = small, poorly fitted or top-dose-only effect, or another doubt; inactive = no such curve, though single readings can be large or run the other way; cell line not stated here;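 note: phosphodiesterase inhibitor Ro 20-1724 added with compounds to block cAMP breakdown; potency is the fitted concentration of half-maximal effect; nearly all actives have a fitted effect of over 60% in size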
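Cells in DMEM/10% FBS with G418 were pretreated with compounds in DMSO plus […] (300 uM stock) for 30 min at 37C. cAMP was measured by HTRF (cAMP-d2 plus anti-cAMP antibody-K) after 30 min at room temperature.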
p53 reactivation – mutant p53 re-activation in reporter cells. Potency, µM (doses to about 92.2 µM), without a hit: at the highest dose activity change, positive = activation, usual class: activators. H1299 p53-A138V BP100-luciferase reporter, luminescence, 24 h. 320,000 compounds, 0.063% hits; note: potency is the fitted concentration of half-maximal effect; % of control where 0% means no effect; nearly all actives have a fitted effect of over 45% in size
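p53-null H1299 cells stably carrying temperature-sensitive p53-A138V and a BP100-luciferase reporter were pinned with compounds (4-point, 1:5 series) and held 24 hrs at 37 deg C. Luminescence was read 10 min after detection reagent.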
RXFP1 antagonist – RXFP1 (human) relaxin receptor antagonism | Q9HBX9 | HEK293-RXFP1, relaxin-stimulated cAMP HTRF, 30 min; active compounds read low | activity change, negative = inhibition, % at 57.5 µM | 350,000 compounds, 0.59% hits;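 active = activity change of -60% or lower, but not beyond a set lower limit; inconclusive = change between -60% and -40%, or beyond the set limit; inactive = change above -40%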; note: % is set by controls: 0 for no effect and ±100 for the full control effect
Target sequence (Q9HBX9 whole entry, looked up): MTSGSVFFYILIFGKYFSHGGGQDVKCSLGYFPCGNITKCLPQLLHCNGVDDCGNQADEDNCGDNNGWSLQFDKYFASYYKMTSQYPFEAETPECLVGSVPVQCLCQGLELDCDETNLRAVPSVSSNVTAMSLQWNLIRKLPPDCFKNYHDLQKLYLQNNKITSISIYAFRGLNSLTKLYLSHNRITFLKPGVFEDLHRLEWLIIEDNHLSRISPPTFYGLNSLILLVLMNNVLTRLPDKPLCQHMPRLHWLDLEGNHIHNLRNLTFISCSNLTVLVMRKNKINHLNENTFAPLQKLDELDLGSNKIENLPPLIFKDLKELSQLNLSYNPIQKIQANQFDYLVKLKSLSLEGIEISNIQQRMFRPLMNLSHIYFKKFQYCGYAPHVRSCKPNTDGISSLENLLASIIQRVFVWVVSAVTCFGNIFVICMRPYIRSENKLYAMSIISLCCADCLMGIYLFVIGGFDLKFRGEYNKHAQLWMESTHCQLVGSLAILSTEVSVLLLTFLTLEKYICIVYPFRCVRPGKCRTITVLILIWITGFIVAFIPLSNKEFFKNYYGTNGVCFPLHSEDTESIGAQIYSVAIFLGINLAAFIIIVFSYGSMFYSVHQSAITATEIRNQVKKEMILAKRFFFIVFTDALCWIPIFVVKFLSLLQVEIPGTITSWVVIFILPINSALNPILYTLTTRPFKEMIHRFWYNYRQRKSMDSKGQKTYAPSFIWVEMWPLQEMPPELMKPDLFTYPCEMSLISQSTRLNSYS
RXFP1 ag – activates the human relaxin receptor RXFP1 | HEK293T-RXFP1 cAMP TR-FRET, 30 min; response scale: percent of porcine relaxin response, buffer zero | 370,000 compounds, 0.3% hits | Potency, µM (highest dose often 57.5 µM), without a hit: at the top dose activation, usual class: activators | AID 2676 | Q9HBX9; note: potency is the fitted concentration of half-maximal effect; % is set by controls: 0 for no effect and ±100 for the full control effect; nearly all actives have a fitted effect of over 60% in size
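HEK293T cells stably expressing RXFP1 were pretreated with the PDE4 inhibitor Ro 20174, exposed to compounds for 30 min at 37C, lysed, and cAMP was read by TR-FRET. Data normalized to buffer (basal) and 29 nM porcine relaxin (100%).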
gsp antag – antagonists of gsp mutant (McCune-Albright syndrome) | gsp-mutant cells, cAMP HTRF, 30 min | Potency, µM (top dose mostly 76.9 µM), for the others: top-dose activity change, negative = inhibition, most hits filed as inhibitors | 340,000 compounds, 0.4% hits | AID 624288; calls by dose curve; cell line not stated here;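 note: intracellular cAMP measured with PDE inhibitor Ro 20-1724 present during compound exposure; potency is the fitted concentration of half-maximal effect; % is set by controls: 0 for no effect and ±100 for the full control effect; nearly all actives have a fitted effect of over 65% in size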
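Measurement of cellular cAMP by homogeneous time-resolved fluorescence following a 30 min compound exposure at 37C. The PDE inhibitor […] was present throughout; the assay buffer was DPBS with 0.05% BSA and 0.005% Tween 20.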
Starred values were filed as active, the others as inactive; ? = inconclusive; nt = no result given; [ ] = dose if it differs, or a comment. Unless noted, calls come from the whole dose curve; as a rule, active = well fitted curve in the direction sought with a large enough effect; inconclusive = small, poorly fitted or top-dose-only effect, or another doubt; inactive = no such curve, though single readings can be large; an effect the other way counts as inactive or inconclusive.

SMILES	Tb PFK inh	gsp ag	p53 reactivation	RXFP1 antagonist	RXFP1 ag	gsp antag
Cc1noc(C)c1COc1ccccc1C(=O)N(C)Cc1ccc(C(C)(C)C)cc1	-2%	-36%	1%	-34	-2%	50µM*
O=C(CCC1CCN(Cc2ccccc2)CC1)c1ccc2c(c1)NCCCC2	nt	nt	nt	-35	nt	nt
CC1CCCCC1NC(=O)CCn1c(=S)[nH]c2ccccc2c1=O (stereo unspecified)	nt	-1%	nt	-13	nt	nt
O=C(Nc1ccc(N2CCCCCC2)cc1)c1ccccc1Cl	-2%	?	27%	-31	1%	5%
COCCNC(=O)c1cnn(-c2cccc(C)c2)c1-n1cccc1	nt	nt	nt	-2	-1%	nt
CC(C)N(Cc1ccccc1)C(=O)/C=C/c1ccccc1[N+](=O)[O-]	-8%	20%	-5%	2	1%	-7%
Cc1cccc(-c2nc(CSCC(=O)N3CCN(c4ccccn4)CC3)c(C)o2)c1	-1%	-14%	0%	-6	-2%	32µM*
COc1ccc(CC(=O)Nc2ccc(S(=O)(=O)Nc3onc(C)c3C)cc2)cc1OC	-1%	-7%	3%	-113*	0%	2%
CN1CCN(c2ccccc2NC(=O)c2ccc(-c3ccccc3)cc2)CC1	-1%	12%	2%	-15	0%	50µM*
Cc1nc2ccc(NC(=O)c3ccc(Br)o3)cc2s1	-2%	-1%[15.4 µM]	18%	-92*	-1%	1%
CC(C)(C)c1ccc(OCc2ccc(C(=O)Nc3cccnc3)o2)cc1	-4%	?	13%	-64*	-3%	?
COc1ccc(NC(=O)c2nnn(CC(=O)Nc3cccc(C)c3C)c2N)c(OC)c1	nt	nt	nt	2	2%	nt
CCOC(=O)c1cnc2ccc(OCC)cc2c1NCc1ccccc1OC	-2%	1%[15.4 µM]	-5%	-35	-1%	32µM*
CCc1ccc(CNC(=O)c2cnc(N3CCCCC3)c3ccccc23)cc1	nt	nt	nt	-39	?	nt
CCCNC(=O)COC(=O)c1cc2c(=O)n3ccccc3nc2s1	0%	11µM*	22%	12	?	3%
CCOCCCn1c(=S)[nH]c2cc(C(=O)NCC(OC)OC)ccc2c1=O	0%	5%	-1%	-66*	-3%	-5%
Cn1ncc2c(Nc3ccc(-c4ccccc4)cc3)ncnc21	3%	-9%	7%	0	3%	-19%
Cc1cc(C)nc(NS(=O)(=O)c2ccc(NC(=O)COc3ccc(C(C)(C)C)cc3)cc2)n1	nt	nt	nt	-86*	0%	nt
CC1CCC(C(C)C)C(OC(=O)Cn2c(-c3ccc(Cl)cc3)[n+](C)c3ccccc32)C1 (stereo unspecified)	1%	39%	-13%	?	0%	5%
ON=C(c1ccccc1)c1ccc2c3c(cccc13)CC2	nt	4%	nt	-106*	nt	nt
CCc1nnc(SCC(=O)Nc2ccccc2Cl)nc1CC	-1%	3%[15.4 µM]	-2%	?	1%	-6%
Cc1cccc(NC(=O)Cn2cc(C(=O)C3CC3)c3ccccc32)c1	?	-11%[15.4 µM]	-3%	-7	3%	nt
CCC(C(=O)OCC(=O)Nc1cc(C)ccc1OC)c1ccccc1 (stereo unspecified)	-4%	-33%	0%	11	1%	-3%
O=C(CCN1C(=O)C2CC=C(Cl)CC2C1=O)NC1CCCCC1 (stereo unspecified)	-6%	?	3%	-4	1%	12%
Cc1ccc(NC2=NCC(=O)N2C2CCCC2)cc1	0%	?	12%	11	0%	9%
SMILES	Tb PFK inh	gsp ag	p53 reactivation	RXFP1 antagonist	RXFP1 ag	gsp antag
COc1cc2cc(CCOC(=O)c3ccc(F)cc3)oc(=O)c2cc1OC	-5%	nt	-8%	nt	2%	50µM*
Cn1nc(C(C)(C)C)c(NC(=O)c2ccc(F)cc2)c1C(C)(C)C	0%	2%[15.4 µM]	4%	-12	5%	8%
CC(C)c1ccc2c(c1)C(N1CCNCC1)Cc1ccc(F)cc1S2 (stereo unspecified)	nt	-2%	nt	-72*	nt	16%
Cc1ccc2cccnc2c1N	0%	16%[15.4 µM]	0%	-6	-1%	-3%
COc1ccc2c(c1)c(=O)oc1cc(O)ccc12	1%	?	2%	13	8%	2%
C=CCOc1cccc(C2/C(=C(\O)c3ccc4c(c3)OCCO4)C(=O)C(=O)N2CCN2CCOCC2)c1 (stereo unspecified)	2%	?	7%	56	25µM*	17%
C=CCn1c(=O)c(CCC(=O)Nc2ccc(N3CCOCC3)cc2)nc2cc(C(F)(F)F)ccc21	-8%	?	-3%	-68*	-2%	-2%
CCCN(C(=O)c1ccco1)c1nnc(-c2cccc(C)c2)s1	0%	5%	-1%	-9	1%	24%
Cc1cc(NC(=O)c2cccc(S(=O)(=O)N3CCCCCC3)c2)no1	-1%	-54%	0%	27	1%	1%
O=[N+]([O-])c1ccc(N=Nc2c(Cl)cc(O)cc2Cl)cc1	-9%	-26%	24%	3	0%	16µM*
CCOC(=O)C1CN(S(=O)(=O)c2ccc(OC)cc2)c2ccccc2O1 (stereo unspecified)	-1%	-9%	4%	-2	-3%	-4%
COc1ccc(OCC(=O)Nc2nccs2)cc1	-14%	18%[15.4 µM]	-6%	-5	0%	-2%
O=C(CSc1ncc2c(n1)-c1cc(Cl)ccc1N(Cc1ccccc1)S2(=O)=O)NCc1ccccc1	nt	nt	nt	nt	2%	nt
CCCC(=O)NC(c1cccs1)c1cc([N+](=O)[O-])c2cccnc2c1O (stereo unspecified)	0%	21%[15.4 µM]	?	-66*	0%	-24%
O=C(NCCN1CCN(c2cccc(Cl)c2)CC1)c1ccc(CSc2nc3ccncc3[nH]2)cc1	1%	17%	4%	-5	3%	32µM*
O=C(Nc1ccc2c(c1)OCCO2)c1c(F)cccc1F	-2%	?	22µM*	-15	-1%	4%
CCCC(=O)Oc1cccc(C2NC(=O)c3ccccc3O2)c1 (stereo unspecified)	3%	3%	nt	-10	-3%	9%
